PubChem BioAssay (NCATS)
Records with an inconclusive call do not appear. A call without a number means that no potency is given here. Active and inactive are the calls of the source. The call rests on the fitted dose curve; in most records, active means well fitted inhibition curve with a large enough effect; inconclusive means small, poorly fitted or top-dose-only effect; inactive means flat fitted curve, though single readings scatter. Where a SMILES comes first, the peptide text is derived from it. [ ]: non-standard residue; d: D form. pGlu = O=C1CC[C@@H](C(=O)O)N1; Thz = O=C(O)[C@@H]1CSCN1

target: Glutathione peroxidase 1 (Homo sapiens) (UniProt P07203); experiment: Primary qHTS Assay for Inhibitors of Recombinant Selenoprotein Glutathione Peroxidase 1 (GPX1) (AID 1845191); details: recombinant GPX1, GR-coupled NADPH fluorescence, 15 min; series mostly up to 48.8 µM; further: nearly all actives have a fitted effect of over 65% in size
Procedure, shortened: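 GR-coupled assay: compounds preincubated 30 min at room temperature with GPX1, then reaction started with CHP; final 10 nM GPX1, 1 mM GSH, 0.5 mM CHP, 0.5 mM NADPH, 100 nM GR, 0.01% BSA, pH 7.5 Tris buffer. NADPH fluorescence (340/450 nm) read at 0 and 15 min.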
Potency means the concentration at half of the fitted maximal effect.

Sequence of Glutathione peroxidase 1 (Homo sapiens) (P07203 whole entry, looked up): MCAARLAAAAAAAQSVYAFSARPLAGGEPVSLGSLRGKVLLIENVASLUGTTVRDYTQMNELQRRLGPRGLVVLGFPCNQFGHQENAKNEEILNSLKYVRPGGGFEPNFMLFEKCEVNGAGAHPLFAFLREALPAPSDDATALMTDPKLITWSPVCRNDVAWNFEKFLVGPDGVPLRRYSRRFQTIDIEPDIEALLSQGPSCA

Row | SMILES | Potency
1 | O=C(O)CC1CC(c2ccccc2)=NO1 (centres undefined) | inactive
2 | O=C1CC[C@@H](C(=O)N2CSC[C@H]2C(=O)O)N1 ([pGlu]-[Thz]-OH) | inactive
3 | Cc1ccc2c(n1)Oc1ccc(C(C)C(=O)OCC(=O)N(C)C)cc1C2 (centres undefined) | inactive
4 | O=C(Nc1cccc(C(=O)Nc2ccc(S(=O)(=O)O)c3cc(S(=O)(=O)O)cc(S(=O)(=O)O)c23)c1)Nc1cccc(C(=O)Nc2ccc(S(=O)(=O)O)c3cc(S(=O)(=O)O)cc(S(=O)(=O)O)c23)c1 | inactive
5 | N#C/C(=C\c1ccc(O)c(O)c1)C(=O)NCc1ccccc1 | inactive
6 | Cc1cn([C@H]2CC(N=[N+]=[N-])[C@@H](CO)O2)c(=O)[nH]c1=O (some centres undefined) | inactive
7 | COc1cc(/C=C/C(=O)N2CCN(CC(=O)N3CCCC3)CC2)cc(OC)c1OC | inactive
8 | CC1(C)S[C@@H]2[C@H](NC(=O)[C@H](NC(=O)N3CCN(S(C)(=O)=O)C3=O)c3ccccc3)C(=O)N2[C@H]1C(=O)O | inactive
9 | C[C@H](O)[C@H](O)[C@H]1CNc2nc(N)[nH]c(=O)c2N1 | 18 µM (active)
10 | CN1[C@@H]2CC[C@H]1CC(OC(c1ccccc1)c1ccccc1)C2 (some centres undefined) | inactive
11 | CC(=O)SCC(CC(=O)c1ccc(C)cc1)C(=O)O (centres undefined) | inactive
12 | C=C[C@H]1CN2CC[C@@H]1C[C@@H]2[C@@H](O)c1ccnc2ccc(OC)cc12 | inactive
13 | CC1(C)[C@@H](O)CC[C@]2(C)[C@H]3C(=O)C=C4[C@@H]5C[C@@](C)(C(=O)O)CC[C@]5(C)CC[C@@]4(C)[C@]3(C)CC[C@@H]12 | inactive
14 | COC(=O)[C@H]1[C@H]2C[C@@H]3c4[nH]c5cc(OC)ccc5c4CCN3C[C@H]2C[C@@H](OC(=O)/C=C/c2cc(OC)c(OC)c(OC)c2)[C@@H]1OC | inactive
